Experimental data: PubChem BioAssay (NCATS)
Values joined by “and” are separate entries in the source; they are usually repeats but may differ in a detail not shown here. Equal values may be shown once. Results filed as inconclusive are left out. Active and inactive are the calls of the source. Unless noted, the call rests on the fitted dose curve; in most records, active means well fitted inhibition curve with a large enough effect; inconclusive means small, poorly fitted or top-dose-only effect; inactive means flat fitted curve, though single readings scatter.

What was measured:
[1] = Drug repurposing screens with cells derived from glioblastoma tumor samples (AID 1345199); details: GBM patient neurospheres viability, ATP luminescence, 48 h; further: on the % scale 0 is the no-effect control and ±100 the full control effect; nearly all actives have a fitted effect of over 40% in size
Summary of the method: (§1)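 Primary testing used CD133+ neurospheres from four GBM patients, seven concentrations, 48 h exposure and ATP-based viability; confirmation added three slower-growing patient lines.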

astro = control astrocytes; experiment: as above; details: viability, ATP luminescence, 48 h; series mostly up to 45.9 µM
Summary of the method: as §1

[2] = biological target: Nuclear receptor subfamily 1 group I member 2 (Rattus norvegicus) (UniProt Q9R1A7); experiment: qHTS assay for small molecule activators of the rat pregnane X receptor (rPXR) signaling pathway (AID 651751; call rule not given here; further: 0% is about no effect); details: rPXR reporter cells, luciferase (One-Glo), 24 h
[3] = qHTS assay for small molecule activators of the human pregnane X receptor (PXR) signaling pathway (AID 720659; call rule not given here; further: 0% is about no effect); details: DPX-2 HepG2 CYP3A4-luciferase, 24 h; series mostly up to 92.3 µM
[4] = at 45.9 µM (top of the series), tumour line B
[5] = at 45.9 µM (top of the series), tumour line D
[6] = at 46 µM (top of the series), tumour line A
[7] = at 46.1 µM (top of the series), tumour line C

Sequence of Nuclear receptor subfamily 1 group I member 2 (Rattus norvegicus) (Q9R1A7 whole entry, looked up): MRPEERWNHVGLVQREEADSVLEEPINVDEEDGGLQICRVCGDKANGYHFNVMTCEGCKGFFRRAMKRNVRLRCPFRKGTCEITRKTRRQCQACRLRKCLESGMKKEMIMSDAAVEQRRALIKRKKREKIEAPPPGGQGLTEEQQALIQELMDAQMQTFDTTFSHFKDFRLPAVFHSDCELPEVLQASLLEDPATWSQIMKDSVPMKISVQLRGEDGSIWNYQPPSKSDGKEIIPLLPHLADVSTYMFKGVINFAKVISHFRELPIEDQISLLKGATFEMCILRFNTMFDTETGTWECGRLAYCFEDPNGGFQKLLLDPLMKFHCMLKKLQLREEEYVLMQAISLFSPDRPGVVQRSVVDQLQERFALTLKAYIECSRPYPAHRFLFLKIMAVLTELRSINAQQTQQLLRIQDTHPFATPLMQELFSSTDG

COC(=O)CCC[N+](C)(C)C
inactive: activity, negative = cell killing [1, 4] 2.12% | activity, negative = cell killing [1, 5] -8.53% | activity, negative = cell killing [1, 6] -30.6% | activity, negative = cell killing [1, 7] -18.9% | Potency (astro)

OCc1ccccc1
inactive: activity, negative = cell killing [1, 4] -6.55% | activity, negative = cell killing [1, 5] 18% | activity, negative = cell killing [1, 6] -25.4% | activity, negative = cell killing [1, 7] 15.3% | Potency (astro) | max response [2] 22.6% | outcome [3]

COC(=O)c1ccccc1O
inactive: activity, negative = cell killing [1, 4] -5.99% | activity, negative = cell killing [1, 5] -6.33% | activity, negative = cell killing [1, 6] -21.5% | activity, negative = cell killing [1, 7] 12.1% | Potency (astro) | max response [2] -2.2% and 1.51%

CC(C)[C@@H]1CC[C@@H](C)C[C@H]1O
inactive: activity, negative = cell killing [1, 4] -7.27% | activity, negative = cell killing [1, 5] 3.66% | activity, negative = cell killing [1, 6] -18.1% | activity, negative = cell killing [1, 7] -14.4% | Potency (astro) | max response [2] -1.32% | outcome [3]

Nc1ncnc2c1ncn2[C@H]1CC[C@@H](CO)O1
inactive: activity, negative = cell killing [1, 4] -7.29% | activity, negative = cell killing [1, 5] -3.43% | activity, negative = cell killing [1, 6] -28.3% | activity, negative = cell killing [1, 7] -20.8% | Potency (astro) | max response [2] -2.84% and -0.199% | outcome [3]

c1ccc2ccccc2c1
inactive: activity, negative = cell killing [1, 4] -9.97% | activity, negative = cell killing [1, 5] 9.45% | activity, negative = cell killing [1, 6] -4.53% | activity, negative = cell killing [1, 7] -18.3% | Potency (astro) | max response [2] -1.58% and 3.23%

OCC(O)CO
inactive: activity, negative = cell killing [1, 4] -10.1% | activity, negative = cell killing [1, 5] -10.7% | activity, negative = cell killing [1, 6] -18.9% | activity, negative = cell killing [1, 7] 6.43% | Potency (astro) | max response [2] -2.39% and -3.75% | outcome [3]

CC(C)[C@@H](N)C(=O)O
inactive: activity, negative = cell killing [1, 4] -4.72% | activity, negative = cell killing [1, 5] -10.1% | activity, negative = cell killing [1, 6] -15.5% | activity, negative = cell killing [1, 7] -0.187% | Potency (astro)

C[C@H](CCC(=O)O)[C@H]1CC[C@H]2[C@@H]3CC[C@@H]4C[C@H](O)CC[C@]4(C)[C@H]3C[C@H](O)[C@]12C
inactive: activity, negative = cell killing [1, 4] -4.54% | activity, negative = cell killing [1, 5] 7.18% | activity, negative = cell killing [1, 6] -19.5% | activity, negative = cell killing [1, 7] -8.85% | Potency (astro) | max response [2] -12.5%

CC(C)=CCC/C(C)=C/CC/C(C)=C/CC/C=C(\C)CC/C=C(\C)CCC=C(C)C
inactive: activity, negative = cell killing [1, 4] 2.98% | activity, negative = cell killing [1, 5] -28.8% | activity, negative = cell killing [1, 6] -32.1% | activity, negative = cell killing [1, 7] -15.4% | Potency (astro)

CC(=O)Nc1ccc(OC(=O)c2ccccc2O)cc1
inactive: activity, negative = cell killing [1, 4] -6.12% | activity, negative = cell killing [1, 5] -8.68% | activity, negative = cell killing [1, 6] -14.5% | activity, negative = cell killing [1, 7] -22.3% | Potency (astro)

O=C1NC(=O)[C@H]2[C@@H]1[C@@H]1C=C[C@H]2C1
inactive: activity, negative = cell killing [1, 4] -11.5% | activity, negative = cell killing [1, 5] -1.45% | activity, negative = cell killing [1, 6] -23% | activity, negative = cell killing [1, 7] -6.43% | Potency (astro)

CC(=O)NCCCS(=O)(=O)O
inactive: activity, negative = cell killing [1, 4] -1.38% | activity, negative = cell killing [1, 5] -1.99% | activity, negative = cell killing [1, 6] -10.5% | activity, negative = cell killing [1, 7] -6.16% | Potency (astro)

O=P(O)(O)O
inactive: activity, negative = cell killing [1, 4] 9.14% | activity, negative = cell killing [1, 5] -2.27% | activity, negative = cell killing [1, 6] -6.51% | activity, negative = cell killing [1, 7] 0.794% | Potency (astro) | max response [2] -0.433% | outcome [3]

CCCCC
inactive: activity, negative = cell killing [1, 4] -6.65% | activity, negative = cell killing [1, 5] -7.88% | activity, negative = cell killing [1, 6] -21.1% | activity, negative = cell killing [1, 7] 22.7% | Potency (astro) | max response [2] -1.73% | outcome [3]

O=C(O)CCC/C=C\C[C@@H]1[C@@H](/C=C/[C@@H](O)COc2cccc(Cl)c2)[C@H](O)C[C@@H]1O
inactive: activity, negative = cell killing [1, 4] -7.43% | activity, negative = cell killing [1, 5] 0.189% | activity, negative = cell killing [1, 6] -25.8% | activity, negative = cell killing [1, 7] -22.5% | Potency (astro)

CN[C@@H]1[C@H](O[C@H]2[C@H](O[C@H]3[C@H](O)[C@@H](O)[C@H](N=C(N)N)[C@@H](O)[C@@H]3N=C(N)N)O[C@@H](C)[C@]2(O)C=O)O[C@@H](CO)[C@H](O)[C@H]1O
inactive: activity, negative = cell killing [1, 4] 1.28% | activity, negative = cell killing [1, 5] -18.9% | activity, negative = cell killing [1, 6] -12% | activity, negative = cell killing [1, 7] -1.08% | Potency (astro)

OB(O)O
inactive: activity, negative = cell killing [1, 4] -12.9% | activity, negative = cell killing [1, 5] -13.8% | activity, negative = cell killing [1, 6] -26.5% | activity, negative = cell killing [1, 7] 5.29% | Potency (astro) | max response [2] 1.69% and 5.36% | outcome [3]

CC(=O)OCC(=O)[C@@]1(O)CC[C@H]2[C@@H]3CCC4=CC(=O)CC[C@]4(C)C3=CC[C@@]21C
inactive: activity, negative = cell killing [1, 4] -7.95% | activity, negative = cell killing [1, 5] 3.12% | activity, negative = cell killing [1, 6] -15.3% | activity, negative = cell killing [1, 7] -8.95% | Potency (astro)

CC(C)CCC[C@@H](C)[C@H]1CC[C@H]2[C@@H]3CC=C4C[C@@H](O)CC[C@]4(C)[C@H]3CC[C@]12C
inactive: activity, negative = cell killing [1, 4] -9.94% | activity, negative = cell killing [1, 5] -4.88% | activity, negative = cell killing [1, 6] -8.25% | activity, negative = cell killing [1, 7] 1.16% | Potency (astro) | max response [2] -2.23% | outcome [3]

CO
inactive: activity, negative = cell killing [1, 4] -8.56% | activity, negative = cell killing [1, 5] -4.99% | activity, negative = cell killing [1, 6] -10.2% | activity, negative = cell killing [1, 7] -11.6% | Potency (astro) | max response [2] 4.07% | outcome [3]
